According to PMC4336329 (PLoS ONE, 2015):
About 14,000 (4.5%) of roughly 310,000 compounds showed an effect of 50% or more. Effects have a minus sign here. The sample as a whole holds a higher share of strong results than the screen did.

Molecular target: human ether-à-go-go-related gene (hERG) potassium channel (human, UniProt Q12809)
Test: primary screen, population patch clamp on CHO cells stably expressing hERG; higher = less effect of the substance
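Also: peak tail current of the secondary pulse compared with the same well before compound.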

human ether-à-go-go-related gene (hERG) potassium channel, sequence (Q12809 whole entry, looked up): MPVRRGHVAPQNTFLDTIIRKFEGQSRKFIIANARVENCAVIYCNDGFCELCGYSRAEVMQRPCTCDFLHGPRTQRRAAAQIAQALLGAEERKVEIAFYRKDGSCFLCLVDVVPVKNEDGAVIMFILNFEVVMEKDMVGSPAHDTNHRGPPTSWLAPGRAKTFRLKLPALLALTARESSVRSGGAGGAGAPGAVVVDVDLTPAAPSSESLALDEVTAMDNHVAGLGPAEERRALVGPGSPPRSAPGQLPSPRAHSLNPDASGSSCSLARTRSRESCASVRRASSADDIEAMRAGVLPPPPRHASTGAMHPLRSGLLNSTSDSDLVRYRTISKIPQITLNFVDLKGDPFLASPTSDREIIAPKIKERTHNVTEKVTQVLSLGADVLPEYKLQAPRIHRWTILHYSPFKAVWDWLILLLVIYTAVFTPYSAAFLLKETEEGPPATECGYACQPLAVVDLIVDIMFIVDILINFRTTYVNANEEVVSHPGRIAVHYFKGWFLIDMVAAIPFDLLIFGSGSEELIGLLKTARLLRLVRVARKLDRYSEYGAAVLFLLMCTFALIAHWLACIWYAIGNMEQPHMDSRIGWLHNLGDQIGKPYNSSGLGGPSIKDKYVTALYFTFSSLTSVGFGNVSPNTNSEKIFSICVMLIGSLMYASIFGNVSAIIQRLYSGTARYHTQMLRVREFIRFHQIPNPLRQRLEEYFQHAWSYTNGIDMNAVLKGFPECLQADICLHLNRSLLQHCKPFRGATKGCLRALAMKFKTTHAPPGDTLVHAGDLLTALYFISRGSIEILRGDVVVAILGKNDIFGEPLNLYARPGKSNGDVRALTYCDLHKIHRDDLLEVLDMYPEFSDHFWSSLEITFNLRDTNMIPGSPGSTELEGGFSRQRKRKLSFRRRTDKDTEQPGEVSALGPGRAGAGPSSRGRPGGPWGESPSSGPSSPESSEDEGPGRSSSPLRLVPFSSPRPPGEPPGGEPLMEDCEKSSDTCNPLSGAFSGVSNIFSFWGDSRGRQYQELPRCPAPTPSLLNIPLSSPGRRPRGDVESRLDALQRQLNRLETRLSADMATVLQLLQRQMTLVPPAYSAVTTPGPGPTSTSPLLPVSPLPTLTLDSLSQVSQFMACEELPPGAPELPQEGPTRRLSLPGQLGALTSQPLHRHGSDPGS

SMILES | hERG current change (%, negative = inhibition) at 10uM [%]
Cn1c(=O)c2c(SCc3ccccn3)nc(C3CC3)nc2n(C)c1=O | 6.51
CCOC(=O)C1(Cc2ccccc2)CCCN(Cc2ccncc2)C1 (centres unmarked) | -17.4
CCOC(=O)C1(CCOc2ccccc2)CCN(Cc2cnc(SC)nc2)CC1 | -72.2
Cc1nn(-c2ccccc2)c(C)c1C(=O)NCc1ccc(F)cc1 | -53.2
COc1ccc(CNC(=O)c2cc(S(=O)(=O)N3CCCC3)cn2C)cc1 | 13.2
COc1ccc(CN2CCCC(N3CCN(c4cccc(Cl)c4)CC3)C2)cc1OC (centres unmarked) | -54.1
CCN(CC)CCNC(=O)c1cc2cc3ccc(OC)cc3nc2o1 | -18
O=C(c1ccc2c(c1)OCO2)C1CCCN(Cc2ccc(OC(F)F)cc2)C1 (centres unmarked) | -85.7
COc1ccc(/C=N/NC(=O)C2CC2)c(OC)c1OC | 12.9
CC(C)c1ccc(NC(=O)N2CCCC2C(=O)Nc2ccc(-n3cnnn3)cc2)cc1 (centres unmarked) | -61.8
C=CCOc1ccc(/C=C/C(=O)OC(C)C(=O)Nc2ccc(NC(C)=O)cc2)cc1 (centres unmarked) | 4.6
CCC(CO)NCC(O)COCc1ccc2c(c1)OCO2 (centres unmarked) | 10.1
Cc1ccnc(NC(=O)c2cccc(S(=O)(=O)NCc3ccccc3)c2)c1 | -34.6
Cc1nc2ccccc2c2oc(C(=O)N3CCN(c4ccc([N+](=O)[O-])cc4)CC3)cc12 | -9.45
Cc1ccc(S(=O)(=O)NCCS(=O)(=O)N2CCN(c3ccccc3)CC2)cc1 | -1.5
CCn1c(SCC(=O)Nc2cc(OC)c(OC)c(OC)c2)nnc1-c1cccs1 | -7.07
Cc1nnc(SCC2=C(C(=O)[O-])N3C(=O)C(NC(=O)Cc4ccccc4)C3SC2)s1.[Na+] (centres unmarked) | 9.74
Cc1ccc(SCCN2CCN(Cc3ccccc3)CC2)cc1.O=C(O)C(=O)O | -37
CN(C)c1ccc(/C=C/c2ccc3ccccc3[n+]2C)cc1.[I-] | -59.9
CCC(C(=O)Nc1ccccc1)c1ccccc1 (centres unmarked) | 7.86
O=C(CCC(=O)c1ccc[nH]1)c1ccc(Cl)cc1 | -5.4
Cc1c(C(=O)N2CCN(CCc3ccccn3)CC2)oc2ccc(Cl)cc12 | -81.1
S=C(NC1CCCCC1)N(CCc1nc2ccccc2[nH]1)C1CCCC1 | 4.83
O=C(CCc1nnc(C2CCCCC2)o1)N1CCN(Cc2ccccc2)CC1 | 5.53
CC(=O)NCCC(=O)N1CCc2c([nH]c3ccccc23)C1c1cccc(C)c1 (centres unmarked) | -14.3
COc1ccc(CNC(=O)Cc2cccs2)cc1 | 15
CCCn1c(N)c(C(=O)CN(C)CC(=O)Nc2ccccc2C(F)(F)F)c(=O)[nH]c1=O | -0.764

SMILES | hERG current change (%, negative = inhibition) at 10uM [%]
Cc1ccc(CSc2sc(C(=O)c3ccccc3)c(N)c2C#N)cc1 | 6.41
CSc1cccc(NC(=O)C2CCN(S(=O)(=O)c3ccc4c(c3)NC(=O)CO4)CC2)c1 | 12.3
CCOC(=O)CNC(=S)N(Cc1ccccc1F)C1CCCCC1 | -73
CCN(CC(=O)NCc1ccc(F)cc1)C(=O)c1oc2ccccc2c1C | -43.9
CN1CCc2nc(SCc3ccccc3Br)c(C#N)cc2C1 | -28.2
CCOC(=O)/C=C1\SCC(=O)N1CC(=O)NCCOC | -10.2
Cc1ccc(S(=O)(=O)N2[C@@H](c3cccc(Cl)c3)C(C(=O)O)=CC[C@H]2c2cccs2)cc1 | 13.7
O=C(NC1CC1)C1CCN(c2ncnc3c2sc2cccc(F)c23)CC1 | -52
O=C(O)C(=O)O.O=C(c1cccs1)N1CCN(Cc2ccncc2)CC1 | -5.94
COc1ccc(NC(=S)NC2CC3CCC(C2)N3Cc2ccco2)cc1 (centres unmarked) | -30.1
O=C(NNC(=S)Nc1ccc(Cl)c(Cl)c1)c1cccc([N+](=O)[O-])c1 | 36
CCOC(=O)C1CCN(S(=O)(=O)Cc2ccccc2)CC1 | -8.61
Cc1ccc(S(=O)(=O)N2CCCN(C(=O)c3ccc(-n4cccn4)cc3)CC2)cc1 | -74.2
O=C(CSc1ncccn1)N1CCN(Cc2ccccc2)CC1 | 9.31
CCOc1cc(N2CCOCC2)c(OCC)cc1NC(=O)C1CC(=O)N(c2ccc(C)cc2)C1 (centres unmarked) | -2.64
Cc1cc(Cl)ccc1OCC(=O)N1CCCCC1 | -0.846
Cl.OC(COc1ccccc1)CN1C2=NCCCN2c2ccccc21 (centres unmarked) | -67
COc1ccc(N/C=C/C(=O)c2cc(OC)c(OC)c(OC)c2)cc1 | -8.76
CCN(CC)CCNC(=O)c1ccc(Sc2ccc(C)cc2)c(NC(C)=O)c1 | -58.2
O=C(CCCCCNC(=O)N1CCn2c1nc1ccccc12)NCc1ccccc1Cl | -16.6
CN=C(NC1CCCCC1)c1ccc([N+](=O)[O-])cc1 | 1.68
Cc1ccccc1NS(=O)(=O)c1ccc(-c2ccc(=O)[nH]n2)o1 | -2.13
COc1cccc(/C=C2\SC(=O)N(CC(=O)NCCCn3ccnc3)C2=O)c1 | -31.6
CN(CC(=O)Nc1ccccc1Cl)C(=O)CSc1nnc(-c2ccco2)o1 | -7.79
COC(=O)CCC(=O)OC1(C)C(=O)C2=CN(Cc3ccccc3)C(c3ccc(OC)cc3)=CC2=C(Br)C1=O (centres unmarked) | 2.01
Cl.Fc1ccccc1Nc1nc(Cl)nc(Cl)n1 | 7.69
